Pol kappa inh: qHTS for Inhibitors of Polymerase Kappa; DNA polymerase kappa (Homo sapiens), Q9UBT6; AID 588579, 2011; Potency, µM (titrated, usually from 107 µM), inactives show at the highest dose activity, negative = inhibition, actives largely listed as inhibitors; purified Pol kappa, fluorescent DNA synthesis assay, 10 min; 400,000 tested, 0.53% active; note: potency is the fitted concentration of half-maximal effect; % is set by controls: 0 for no effect and ±100 for the full control effect
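50 nM final substrate added after 15 min RT preincubation of 10 nM Pol kappa with compound; fluorescence read at 0 and 10 min.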
Pol iota inh: qHTS for Inhibitors of Polymerase Iota; DNA polymerase iota (Homo sapiens), Q9UNA4; Pol iota fluorescent replication assay, 10 min; Potency, µM (series often up to 115 µM), for inactives: at the highest dose activity, negative = inhibition, most hits filed as inhibitors; 390,000 tested, 1% active; AID 588590, 2011; note: potency is the fitted concentration of half-maximal effect
Target sequence (Q9UNA4 whole entry, looked up): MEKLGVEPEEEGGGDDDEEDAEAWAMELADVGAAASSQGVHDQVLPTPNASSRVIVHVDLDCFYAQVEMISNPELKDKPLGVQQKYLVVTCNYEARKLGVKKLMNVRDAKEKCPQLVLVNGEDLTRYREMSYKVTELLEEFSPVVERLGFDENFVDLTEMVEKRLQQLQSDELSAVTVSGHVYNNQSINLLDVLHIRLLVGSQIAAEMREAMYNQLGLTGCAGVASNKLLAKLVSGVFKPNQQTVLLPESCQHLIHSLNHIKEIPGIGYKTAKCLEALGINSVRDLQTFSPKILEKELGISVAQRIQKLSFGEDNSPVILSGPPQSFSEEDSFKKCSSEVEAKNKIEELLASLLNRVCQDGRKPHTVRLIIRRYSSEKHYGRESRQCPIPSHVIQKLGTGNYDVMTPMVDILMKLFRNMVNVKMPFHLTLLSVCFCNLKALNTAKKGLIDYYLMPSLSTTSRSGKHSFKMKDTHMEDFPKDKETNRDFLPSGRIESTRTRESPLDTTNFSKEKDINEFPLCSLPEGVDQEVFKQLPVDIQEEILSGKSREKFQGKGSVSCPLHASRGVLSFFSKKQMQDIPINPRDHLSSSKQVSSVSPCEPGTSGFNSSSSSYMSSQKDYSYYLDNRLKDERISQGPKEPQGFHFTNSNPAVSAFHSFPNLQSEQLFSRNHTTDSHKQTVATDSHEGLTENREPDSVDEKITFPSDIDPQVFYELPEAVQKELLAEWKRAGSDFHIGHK
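Pol iota at 10 nM preincubated 15 min with compounds at room temperature; reaction started with fluorescent substrate, 50 nM final. Fluorescence read kinetically at 0 and 10 min; buffer-only wells as negative control.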
PI5P4K alpha inh: qHTS for Inhibitors of phosphatidylinositol 5-phosphate 4-kinase (PI5P4K); Phosphatidylinositol 5-phosphate 4-kinase type-2 alpha (Homo sapiens), P48426; PI5P4Kalpha enzyme, ADP-Glo luminescence, 60 min; stronger effect = lower value; max response, %; 330,000 tested, 1.2% active; AID 652105, 2013; active = max response of -50% or lower; inconclusive = between -30% and -50%; inactive = -30% or higher; note: value at the top dose of about 77 µM; % is set by controls: 0 for no effect and ±100 for the full control effect
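PI5P4Kalpha ADP-Glo assay; 5 microM ATP final; 60 min RT reaction; HEPES pH 7.4/EGTA/CHAPS, 5% DMSO; controls lacking substrate or enzyme; luminescent end-point.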
Pol eta inh: qHTS for Inhibitors of Polymerase Eta; DNA polymerase eta (Homo sapiens), Q9Y253; recombinant Pol eta, fluorescent DNA replication assay; Potency, µM (doses to about 114 µM), for the others: top-dose activity change, negative = inhibition, usual class: inhibitors; 390,000 tested, 1.2% active; AID 588591, 2011; note: potency is the fitted concentration of half-maximal effect; % is set by controls: 0 for no effect and ±100 for the full control effect
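Fluorescent replication assay: 50 nM final substrate added after a 15 min room-temperature compound preincubation with 10 nM enzyme. Signal taken at 0 min and again at 10 min.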
POLB inh: qHTS Assay for Inhibitors of DNA Polymerase Beta. P06746. Pol beta primer extension/strand displacement, fluorescence kinetic. Potency, µM (highest dose often 114 µM), for inactives: at the top dose activity change, negative = inhibition, hits mostly inhibitors. 340,000 tested, 1.3% active; note: potency is the fitted concentration of half-maximal effect; % is set by controls: 0 for no effect and ±100 for the full control effect
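Homogeneous kinetic assay of primer extension and strand displacement by 10 nM Pol beta, preincubated 15 min at room temperature with compound before 50 nM substrate (final) was added. Read at 0 and 10 min; four-parameter Hill fit.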
WRN helicase inh: qHTS for Inhibitors of WRN Helicase | AID 651768, 2012 | Potency, µM (titrated, usually from 114 µM), inactives show at the top dose activity change, negative = inhibition, usual class: inhibitors | Bifunctional 3'-5' exonuclease/ATP-dependent helicase WRN (Homo sapiens), Q14191 | 360,000 tested, 0.46% active | WRN helicase unwinding, fluorescent forked duplex, kinetic; note: potency is the fitted concentration of half-maximal effect; % is set by controls: 0 for no effect and ±100 for the full control effect; nearly all actives have a fitted effect of over 55% in size
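Fluorescence dequenching readout, ex 525 nm/em 598 nm, kinetic mode: forked duplex DNA (100 nM final) with adjacent fluorophore and quencher unwound by WRN (20 nM final) with 2 mM ATP. Compound preincubation 15 min, room temperature.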
Starred values were filed as active, the others as inactive; ? = inconclusive; . = not tested or not shown; [ ] = dose if it differs, or a comment. Most compounds without a hit are left out; they make up all but 2.8% or so of the library. Unless noted, calls come from the whole dose curve; as a rule, active = well fitted curve in the direction sought with a large enough effect; inconclusive = small, poorly fitted or top-dose-only effect, or another doubt; inactive = no such curve, though single readings can be large; an effect the other way counts as inactive or inconclusive.

SMILES | Pol kappa inh | Pol iota inh | PI5P4K alpha inh | Pol eta inh | POLB inh | WRN helicase inh
COc1ccc(N2CSC3=C(C#N)C(c4cc(OC)ccc4OC)CC(=O)N3C2)c(OC)c1 (stereo unspecified) | -28% | ? | -85* | -15% | 10% | 10%
CCOc1ccc(/C=C2\SC(=S)N(NS(=O)(=O)c3ccc(C)cc3)C2=O)cc1OC | -28% | -16% | 2 | ? | -17% | -18%
CC(C)[C@H](NC(=O)c1ccc(Br)cc1)C(=O)NC1CCCCC1 | 5% | 25% | -4 | -11% | . | 5%
CCn1c(SCc2nc(-c3ccc(OC)c(OC)c3)no2)nnc1-c1cccs1 | -11% | -14% | . | 1% | 14% | -7%
O=C(CSc1ccccc1C(=O)O)NCc1ccco1 | -9% | 2% | -2 | 7% | 1% | -6%
CN(C)c1nc(=NCc2cccs2)ss1 | -2% | 12% | -1 | 1% | . | 22µM*
CN(C)c1ccc(/C=C/c2ccc3ccccc3[n+]2[O-])cc1 | -12% | -13% | . | . | . | .
COc1ccc(OC)c(NC(=O)CSC2=C(C#N)C(c3ccco3)C3=C(CCCC3=O)N2)c1 (stereo unspecified) | -19% | 72% | -11 | -13% | 28% | -14%
CCOC(=O)c1cnc(SCC(=O)Nc2cc(OC)ccc2OC)nc1N | -2% | -1% | -3 | ? | 22µM* | -3%
O=C(CSc1ccc(-c2nc3ccccc3[nH]2)cn1)Nc1ccc(S(=O)(=O)NC2CC2)cc1 | -9% | ? | 0 | ? | 18µM* | 3%
N#Cc1c(N)nc2c3c(sc(=N)c2c1N)NC(=O)CC3c1ccccc1 (stereo unspecified) | -14% | 30% | -87* | ? | -2% | -12%[11.6 µM]
CC(=O)Oc1cc(O)c2c(=O)c(OC(C)=O)c(-c3ccc(OC(C)=O)c(OC(C)=O)c3)oc2c1 | 7.1µM* | 8.9µM* | -98* | 2.8µM* | . | ?
COc1ccccc1/C=C1/SC(=S)N(CCC(=O)Nc2cccnc2)C1=O | 7% | 18% | 1 | -16% | 13% | -8%
C=CC(=O)Nc1cccc(Oc2ccnc(Nc3ccc(N4CCN(C)CC4)cc3)n2)c1 | -29% | ? | -10 | ? | . | ?
O=C(N=C1c2ccccc2CN1c1ccc(F)c(Cl)c1)c1cccnc1Cl | . | . | . | . | 10% | .
CCOc1ccccc1NC(=O)CN1c2ccccc2S(=O)(=O)c2ccccc21 | 0% | -28% | . | -15% | 4% | .
COc1ccc(/C=N/NC(=O)c2cc(-c3ccc4c(c3)OCO4)n[nH]2)cc1OC | ? | ? | -3 | ? | 4.5µM* | -6%[11.6 µM]
O=C(N/N=C\C=C\c1ccco1)c1cc(-c2ccc3ccccc3c2)n[nH]1 | 79µM* | 32µM* | -68* | 50µM* | 16µM* | -13%[11.6 µM]
O=C(NNC(=O)c1ccc(Br)s1)NC1CCCCC1 | -16% | 19% | -4 | -10% | 22µM* | ?
CC(OC(=O)Cn1[nH]c(=O)c2ccccc2c1=O)C(=O)NC1(C#N)CCCCC1 (stereo unspecified) | -8% | 21% | 3 | -2% | . | -7%
COc1cc2c(cc1OC)C(O)=CC(=O)C2=O | . | . | -54* | 3% | . | -34%
CC[C@H](C)C1NC(=O)[C@H](CC(=O)O)NC(=O)c2cc([N+](=O)[O-])cc(I)c2NCCC(C(N)=O)NC1=O (stereo partly specified) | 79µM* | ? | -8 | 25µM* | 1% | -16%[57.1 µM]
COc1ccccc1-c1cnc(C(O)c2cc(C)ccc2C)[nH]1 (stereo unspecified) | . | . | -11 | . | . | 2%
Nc1[nH]c(N=NC(=O)c2ccc(Cl)cc2)c2ccccc12 | 1% | 19% | -1 | 0% | 79µM* | -31%[57.1 µM]
O=C(N/N=C/c1ccc(Cl)c([N+](=O)[O-])c1)c1ccc2nc[nH]c2c1 | -15% | -3% | -16 | ? | 40µM* | -26%
SMILES | Pol kappa inh | Pol iota inh | PI5P4K alpha inh | Pol eta inh | POLB inh | WRN helicase inh
Cc1ccc(-c2cc(C(=O)N/N=C/C(Br)=C/c3ccccc3)n[nH]2)o1 | ? | ? | ? | -5% | 35µM* | -11%[11.6 µM]
O=c1[nH]c(=S)c2[nH]c(=S)n(-c3ccccc3)c2[nH]1 | -23% | 59% | -84* | -5% | . | -4%
CCOc1ccc2nc(SCC(=O)c3ccc(C)s3)sc2c1 | -15% | 15% | 1 | -12% | 6% | 0%
COc1ccc(N/C=C2/Sc3ccccc3NC2=O)cc1 | -7% | -4% | -55* | -7% | -1% | -3%
COc1ccc(Cn2c(SCc3ccc(C(=O)NCc4ccc(C)cc4)cc3)nc3cccnc32)cc1 | -36% | 79µM* | . | -5% | 13% | .
Cc1cc2oc(C(=O)NCCc3ccc(S(N)(=O)=O)cc3)c(C)c2cc1C | -33% | 25µM* | 0 | -23% | 5.6µM* | -19%
O=C1Nc2c(Cl)cccc2C1=O | . | . | -3 | . | . | -3%
CC1(S(=O)(=O)O)CC(=O)c2ccccc2C1=O (stereo unspecified) | -16% | 6.3µM* | -2 | ? | ? | -10%[11.6 µM]
COc1cccc(CNCc2c(C(=O)O)c(C)n(Cc3ccc(F)cc3Cl)c2C)c1OC | -4% | -1% | . | -10% | 16% | .
Cc1cc(=O)[nH]c(N/N=C/c2ccco2)n1 | -6% | 12% | 5 | -5% | -16% | -11%
Cc1ccc(-n2c(=O)[nH]c3cc(C(=O)NCCc4ccccc4)ccc3c2=O)cc1 | 1% | 3% | . | -11% | 34% | .
CC(NC(=O)COC(=O)c1cc([N+](=O)[O-])ccc1N1CCOCC1)c1ccccc1 (stereo unspecified) | -5% | 22% | -6 | -21% | -1% | -15%
CCN(CCO)c1nc(SC)nc2c1sc1nc(-c3ccco3)c3c(c12)CCC3 | ? | ? | 20 | -15% | 7.1µM* | -13%
O=C(O)COc1ccccc1C1Nc2ccccc2-c2nnc(SCc3ccc(Cl)cc3)nc2O1 (stereo unspecified) | -19% | -7% | . | -5% | 2.5µM* | .
CCCCCCCCCCC1=C(C)C(=O)C(OC)=C(OC)C1=O | -14%[60.1 µM] | . | . | . | . | .
Cc1c(C(=O)N2CCN(C)CC2)oc2ccc(Br)cc12 | -5% | -15% | 10 | -6% | 16% | -5%
C=CCc1ccc(OCc2ccc(C(=O)O)o2)c(OC)c1 | -15% | ? | 1 | 28µM* | -3% | -4%[11.6 µM]

Screens from PubChem BioAssay.
